Assay results as given in PubChem BioAssay (Tox21).
Inconclusive results are not listed. Active and inactive are the calls of the source. Unless noted, the call rests on the fitted dose curve; in most records, active means well fitted curve in the direction sought with a large enough effect in the repeat runs; inconclusive means weak or mixed curves; inactive means no such curve, though single readings can be large; an effect the other way counts as inactive or inconclusive.

Tests used:
[1] = target: Estrogen receptor (Homo sapiens) (UniProt P03372); assay: qHTS assay to identify small molecule antagonists of the estrogen receptor alpha (ER-alpha) signaling pathway using the BG1 cell line in the presence of 0.1 nM 17-beta-estradiol (AID 1259244); further: nearly all actives have a fitted effect of over 50% in size; further: potency means the concentration at half of the fitted maximal effect
Estrogen receptor (Homo sapiens), sequence (P03372 whole entry, looked up): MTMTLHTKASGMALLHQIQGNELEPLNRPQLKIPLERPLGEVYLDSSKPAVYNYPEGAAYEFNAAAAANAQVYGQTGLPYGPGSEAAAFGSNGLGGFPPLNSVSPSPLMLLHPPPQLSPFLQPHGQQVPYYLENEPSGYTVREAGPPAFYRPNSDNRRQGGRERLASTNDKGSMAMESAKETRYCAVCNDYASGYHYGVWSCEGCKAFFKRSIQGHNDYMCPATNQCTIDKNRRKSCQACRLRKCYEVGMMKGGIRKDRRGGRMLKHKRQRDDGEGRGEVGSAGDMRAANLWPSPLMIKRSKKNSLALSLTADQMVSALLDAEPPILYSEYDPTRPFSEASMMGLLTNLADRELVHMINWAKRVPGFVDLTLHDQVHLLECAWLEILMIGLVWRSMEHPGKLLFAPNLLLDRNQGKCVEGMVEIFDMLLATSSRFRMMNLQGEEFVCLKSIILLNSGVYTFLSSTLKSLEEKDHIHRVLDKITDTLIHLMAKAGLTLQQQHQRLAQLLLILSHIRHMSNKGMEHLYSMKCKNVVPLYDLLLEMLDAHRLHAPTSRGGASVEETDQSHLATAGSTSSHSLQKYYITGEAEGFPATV
Method in brief: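 Cells: VM7Luc4E2, endogenous ER-alpha, 4x ERE-luc stable. Pre-culture 5 d, phenol red-free, charcoal-stripped FBS. Plated 24 h, compound + E2 0.1 nM final, 22 h 37C/5% CO2. Readout ONE-Glo luminescence.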

[2] = qHTS assay to identify small molecule phospholipidosis (PLD) inducers (AID 1259344; active means well fitted curve in the direction sought with a large enough effect; an effect the other way counts as inactive or inconclusive)
Method in brief: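 HepG2 cells grown on collagen I take up LipidTOX Red while exposed to compound for 24 h; after fixation they are imaged at 20x and pit metrics are extracted.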

[3] = qHTS assay to identify small molecule HDAC inhibitors (AID 1259364); further: nearly all actives have a fitted effect of over 45% in size; further: potency means the concentration at half of the fitted maximal effect; on activity change, negative = inhibition: top concentration of the series differs between compounds
Method in brief: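 Luminescence from a cell-permeant luminogenic class I/II HDAC substrate reports endogenous deacetylase activity in intact HCT-116 cells treated with compounds for 2 h.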

[4] = qHTS assay to identify small molecule HDAC inhibitors - cell viability counter screen (AID 1259365); further: series mostly up to about 92 µM; nearly all actives have a fitted effect of over 50% in size
Method in brief: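 Wild-type HCT-116 cells, 1,500/well, cultured overnight, then compound-treated 2 h at 37 C. Viability measured as ATP luminescence with CellTiter-Glo after 30 min at room temperature.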

[5] = qHTS assay to identify small molecule agonists of the sonic hedgehog signaling (Shh) pathway - cell viability counter screen (AID 1259366); further: nearly all actives have a fitted effect of over 50% in size; further: potency means the concentration at half of the fitted maximal effect
Method in brief: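 NIH/3T3-derived Gli1-Luc reporter cells, 2,000 per well, received compound after 4 h and were treated about 23 h at 37C. Viability measured in the same wells by CellTiter-Fluor fluorescence after 1 h.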

[6] = qHTS assay to identify small molecule antagonists of the sonic hedgehog signaling (Shh) pathway - cell viability counter screen (AID 1259367); further: nearly all actives have a fitted effect of over 55% in size
Method in brief: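 After a 4 hr settling period, 3T3 Gli1-Luc cells were treated with DMSO-dissolved chemicals and conditioned medium, kept 24 hr at 37C in 5% CO2, and assayed for viability by CellTiter-Fluor fluorescence following 1 hr reagent incubation.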

[7] = qHTS assay to identify small molecule agonists of the sonic hedgehog signaling (Shh) pathway (AID 1259368; calls by dose curve; further: nearly all actives have a fitted effect of over 15% in size; further: potency means the concentration at half of the fitted maximal effect;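 on activity change: NIH/3T3-derived 3T3Gli1-Luc cells carrying a stable Gli1-driven firefly luciferase reporter; series mostly up to about 92 µM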)
Method in brief: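 3T3Gli1-Luc (NIH/3T3 clone, stable Gli1-Luc); 4 hr pre-incubation, then cpd in DMSO 24 hr, 37 C/5% CO2; luciferase reagent 30 min RT; luminescence.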

[8] = qHTS assay to identify small molecule antagonists of the sonic hedgehog signaling (Shh) pathway (AID 1259369; calls by dose curve; further: nearly all actives have a fitted effect of over 45% in size; further: potency means the concentration at half of the fitted maximal effect)
Method in brief: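 3T3Gli1-Luc, conditioned-medium-stimulated, 24hr cpd, 37C/5% CO2; Gli1-driven firefly Luc luminescence after 30min RT with luciferase reagent. Cells plated 4hr before cpd.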

[9] = target: Estrogen receptor beta (Homo sapiens) (UniProt Q92731); assay: qHTS assay to identify small molecule agonists of the estrogen receptor beta (ER-beta) signaling pathway (AID 1259377; active means well fitted activation curve with a large enough effect in the signal ratio in the repeat runs, not every such curve was filed as active; the % refers to the signal ratio)
Estrogen receptor beta (Homo sapiens), sequence (Q92731 whole entry, looked up): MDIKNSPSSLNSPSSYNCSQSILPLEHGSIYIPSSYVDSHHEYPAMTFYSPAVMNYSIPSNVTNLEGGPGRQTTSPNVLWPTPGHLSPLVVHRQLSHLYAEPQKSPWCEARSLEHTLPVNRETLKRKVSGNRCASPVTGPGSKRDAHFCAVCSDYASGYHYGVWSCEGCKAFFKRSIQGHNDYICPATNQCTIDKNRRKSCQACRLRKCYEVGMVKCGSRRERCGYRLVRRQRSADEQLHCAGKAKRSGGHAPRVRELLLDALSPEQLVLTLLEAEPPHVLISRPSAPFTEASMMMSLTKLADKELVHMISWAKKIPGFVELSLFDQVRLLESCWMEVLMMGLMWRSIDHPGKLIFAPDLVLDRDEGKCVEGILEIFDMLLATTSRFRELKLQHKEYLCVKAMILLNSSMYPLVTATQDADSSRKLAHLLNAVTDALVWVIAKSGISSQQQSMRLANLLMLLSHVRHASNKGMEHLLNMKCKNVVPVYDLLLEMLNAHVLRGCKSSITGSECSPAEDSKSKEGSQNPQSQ
Method in brief: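 ER-beta-UAS-bla HEK293T cells in medium with 2% charcoal-stripped FBS were exposed to compounds for 16 h at 37C. Beta-lactamase reporter activity was read as fluorescence after 2 h with LiveBLAzer B/G FRET substrate at room temperature.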

[10] = target: Estrogen receptor beta (Homo sapiens) (UniProt Q92731); assay: qHTS assay to identify small molecule antagonists of the estrogen receptor beta (ER-beta) signaling pathway (AID 1259378; active means well fitted inhibition curve with a large enough effect in the signal ratio in the repeat runs, not every such curve was filed as active; the % refers to the signal ratio)
Method in brief: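 ER-beta-UAS-bla HEK293T (GripTite) cells in 2% charcoal-stripped FBS medium were preincubated 6 hr at 37C, dosed with compound, then stimulated with 1 nM E2 (final) for 16 hr; beta-lactamase reporter read by B/G FRET fluorescence after 2 hr substrate loading.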
On the % scale 0 is the no-effect control and ±100 the full control effect.

CCC(C)(C)c1ccc(CC(C)CN2C[C@@H](C)O[C@@H](C)C2)cc1 (some centres undefined)
inactive: Potency [1] | Potency [2] | Potency [3] | Potency [4] | Potency [5] | Potency [6] | Potency [7]

C/C=C/C(=O)OCC(C)C
inactive: Potency [1] | Potency [3] | Potency [4] | Potency [5] | Potency [6] | Potency [7] | Potency [8] | outcome [9] | Potency [10]

CCCC(=O)c1cc(O)c(O)cc1O
inactive: Potency [1] | PLD induction [2] -3.64% [at 3.15 µM] | Potency [3] | Potency [4] | Potency [7]
active: Potency [5] 54.5 µM | Potency [8] 27.3 µM

C1=CCCC1
inactive: Potency [1] | Potency [3] | Potency [4] | Potency [5] | Potency [6] | Potency [7] | Potency [8]

CC/C=C(\C)C=O
inactive: Potency [1] | Potency [3] | Potency [4] | Potency [5] | Potency [6] | Potency [7] | Potency [8]

O=C(CCN1CCC(c2ccccc2)C1)c1ccc2c(c1)OCCO2 (centres undefined)
active: Potency [5] 33.5 µM | Potency [8] 18.8 µM
inactive: Potency [1] | Potency [2] | Potency [3] | Potency [4] | Potency [7] | outcome [9] | Potency [10]

Cc1ccc2sc3cccc(C)c3c2c1
inactive: Potency [1] | Potency [3] | Potency [4] | Potency [5] | Potency [6] | Potency [7] | Potency [8] | outcome [9] | Potency [10]

CCCCCCCCCCCCCCCCCCNC(=O)OC1CCN(C(=O)OC[C@H](COC(=O)N(Cc2cccc[n+]2CC)C(=O)c2ccccc2OC)OC)CC1
inactive: Potency [3] | Potency [4] | Potency [5] | Potency [6] | Potency [7]
active: Potency [1] 29.8 µM | Potency [8] 26.6 µM

CCCCCCCCCCCC(=O)Cl
inactive: Potency [1] | Potency [3] | Potency [4] | Potency [5] | Potency [6] | Potency [7] | Potency [8]

O=C(N[C@H](CO)[C@H](O)c1ccc([N+](=O)[O-])cc1)C(Cl)Cl
inactive: Potency [1] | Potency [2] | Potency [3] | Potency [4] | Potency [5] | Potency [7] | Potency [8]

Cc1ccc(C=O)cc1
inactive: Potency [1] | Potency [3] | Potency [4] | Potency [5] | Potency [6] | Potency [7] | Potency [8] | outcome [9] | Potency [10]

CCn1c2ccccc2c2ccccc21
inactive: Potency [1] | Potency [3] | Potency [4] | Potency [5] | Potency [6] | Potency [7] | Potency [8]

CC1=CC[C@@H](C(C)(C)O)CC1
inactive: Potency [1] | Potency [3] | Potency [4] | Potency [5] | Potency [6] | Potency [7] | Potency [8]

CN(C/C=C/c1ccccc1)Cc1cccc2ccccc12
inactive: Potency [1] | Potency [2] | Potency [3] | Potency [5] | Potency [6] | Potency [7] | Potency [8] | outcome [9] | Potency [10]

CCCCCCCC/C=C\CCCCCCCC(=O)N(CCO)CCO
inactive: Potency [3] | Potency [4] | Potency [5] | Potency [6] | Potency [7]
active: Potency [1] 30.5 µM | Potency [8] 15.3 µM

CCc1cccc(C)c1N(C(=O)C(=O)O)C(C)COC (centres undefined)
inactive: Potency [1] | Potency [3] | Potency [4] | Potency [5] | Potency [6] | Potency [7] | Potency [8]

C1CCSC1
inactive: Potency [1] | Potency [3] | Potency [4] | Potency [5] | Potency [6] | Potency [7] | Potency [8]

Clc1nc(C(Cl)(Cl)Cl)c(Cl)c(Cl)c1Cl
inactive: Potency [1] | Potency [3] | Potency [4] | Potency [5] | Potency [6] | Potency [7]

Cc1cc(C)c(O)c(C(C)(C)C)c1
inactive: Potency [1] | Potency [3] | Potency [4] | Potency [5] | Potency [6] | Potency [7] | Potency [8] | outcome [9] | Potency [10]

CC(c1cc(C(C)(C)C)cc(C(C)(C)C)c1O)c1cc(C(C)(C)C)cc(C(C)(C)C)c1O
inactive: Potency [1] | Potency [3] | Potency [4] | Potency [5] | Potency [6] | Potency [7] | Potency [8] | outcome [9] | Potency [10]

CC(C)C(=O)C(C)C
inactive: Potency [1] | Potency [3] | Potency [4] | Potency [5] | Potency [6] | Potency [7] | Potency [8] | outcome [9] | Potency [10]

Cc1ccc2nc(-c3ccc(N)cc3)sc2c1S(=O)(=O)O
active: Potency [3] 3.8 µM | Potency [7] 1.9 µM
inactive: Potency [1] | Potency [4] | Potency [5] | Potency [6] | Potency [8]

N#Cc1ccc(C/C(=N/NC(=O)Nc2ccc(OC(F)(F)F)cc2)c2cccc(C(F)(F)F)c2)cc1
inactive: Potency [1] | Potency [3] | Potency [4] | Potency [5] | Potency [6] | Potency [7]

CCCCCCCCCCCCCCCCC(C(=O)O)C(O)(CC(=O)O)C(=O)O (centres undefined)
inactive: Potency [1] | Potency [2] | Potency [3] | Potency [4] | Potency [5] | Potency [7] | Potency [8] | outcome [9] | Potency [10]

O=C(O)C[C@H](O)C[C@H](O)/C=C/c1c(C2CC2)nc2ccccc2c1-c1ccc(F)cc1
inactive: activity change, negative = inhibition [1] 17.2% [at 19 µM] | Potency [2] | activity change, negative = inhibition [3] -0.0181% [at 19 µM] | activity change, negative = cytotoxicity [4] 0.738% [at 19 µM] | viability change, negative = cytotoxic [5] -7.99% [at 19 µM] | activity change, negative = inhibition [8] -28% [at 19 µM]

C=COCCCC
inactive: Potency [1] | Potency [3] | Potency [4] | Potency [5] | Potency [6] | Potency [7] | Potency [8] | outcome [9] | Potency [10]
